Source: PubChem BioAssay (EPA / NIEHS)
Inconclusive results are not listed. Calls of active or inactive are those of the source. How the source made its calls, unless noted: active means hit-call score of the fitted dose curve at least 0.9, where 1 is the maximum; inactive means score below 0.9.

How the values were obtained:
[1] = ATG_PBREM_CIS: Attagene CIS-FACTORIAL HepG2 Assay for human Phenobarbital-responsive Enhancer Module (PBREM) (AID 2282955); details: HepG2 PBREM cis-reporter, Attagene multiplexed transcription; actives raise or lower the signal
In short: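 Readout: reporter mRNA, fluorescent RT-PCR fragments separated by capillary electrophoresis. System: HepG2 transiently transfected with cis-regulated reporter units. Exposure: 24 h. Analysis: bidirectional, DMSO baseline.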

[2] = target: Paired box protein Pax-6 (Homo sapiens) (UniProt P26367); assay: ATG_Pax6_CIS: Attagene CIS-FACTORIAL HepG2 Assay for human Paired Box 6 (PAX6) (AID 2282956); details: HepG2 CIS-FACTORIAL PAX6 reporter transcription, RNA readout; actives raise or lower the signal
Chain of Paired box protein Pax-6 (Homo sapiens) (P26367 whole entry, looked up): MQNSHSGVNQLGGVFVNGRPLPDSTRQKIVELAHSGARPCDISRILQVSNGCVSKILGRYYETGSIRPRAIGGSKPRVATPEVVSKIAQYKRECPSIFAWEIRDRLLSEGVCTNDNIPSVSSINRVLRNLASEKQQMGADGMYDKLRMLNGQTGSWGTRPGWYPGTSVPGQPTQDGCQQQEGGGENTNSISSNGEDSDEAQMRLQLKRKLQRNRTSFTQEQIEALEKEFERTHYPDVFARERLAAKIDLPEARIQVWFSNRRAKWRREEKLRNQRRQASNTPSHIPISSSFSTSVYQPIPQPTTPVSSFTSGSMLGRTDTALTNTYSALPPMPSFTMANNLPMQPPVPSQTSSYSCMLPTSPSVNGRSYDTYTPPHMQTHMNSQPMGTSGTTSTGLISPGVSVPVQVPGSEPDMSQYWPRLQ
In short: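 Readout: reporter transcript fluorescence after RT-PCR and capillary electrophoresis. Cells: HepG2, transiently transfected with cis-regulated MRTUs. Exposure 24 h. Gain or loss of signal fitted bidirectionally relative to DMSO.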

[3] = ATG_PXRE_CIS: Attagene CIS-FACTORIAL HepG2 Assay for human Pregnane X Receptor Element (PXRE) (AID 2282957); details: HepG2 Attagene CIS-FACTORIAL PXRE reporter, mRNA; actives raise or lower the signal
In short: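 Read-out: fluorescence of reporter-specific RT-PCR products resolved by capillary electrophoresis, fitted bidirectionally relative to DMSO. Human HepG2 liver cells carried transfected cis-promoter reporter units and were exposed to chemicals for 24 h.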

[4] = ATG_PPRE_CIS: Attagene CIS-FACTORIAL HepG2 Assay for human Peroxisome Proliferator-activated Response Element (PPRE) (AID 2282958); details: HepG2 PPRE cis-element reporter, Attagene transcription factor profiling; actives raise or lower the signal
In short: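 After human HepG2 hepatoma cells were transiently transfected with cis-promoter reporter constructs, they were exposed to test chemicals for 24 hours. Reporter RNA was then reverse-transcribed, PCR-amplified, FAM-labeled, HpaI-digested and quantified by capillary electrophoresis.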

[5] = ATG_RORE_CIS: Attagene CIS-FACTORIAL HepG2 Assay for human RAR-related Orphan Receptor Element (RORE) (AID 2282959); details: HepG2 Attagene cis-factorial RORE reporter, mRNA; actives raise or lower the signal
In short: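 Measured here: transcript induction of a cis-regulated reporter in HepG2 cells transiently transfected via FuGene 6. After 24 h, RNA was processed by RT-PCR and fluorescent capillary electrophoresis; DMSO defined baseline activity.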

[6] = ATG_Sox_CIS: Attagene CIS-FACTORIAL HepG2 Assay for human SRY-box transcription factor (SOX) (AID 2282960); details: HepG2 Attagene cis-factorial SOX reporter, mRNA; actives raise or lower the signal
In short: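 Using transiently transfected HepG2 cells, reporter transcription driven by cis elements was assessed 24 h after dosing. Signal was fluorescence of capillary-separated RT-PCR products, with DMSO defining baseline activity.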

[7] = target: Transcription factor Sp1 (Homo sapiens) (UniProt P08047); assay: ATG_Sp1_CIS: Attagene CIS-FACTORIAL HepG2 Assay for human Specificity Protein 1 (Sp1) (AID 2282961); details: HepG2 Sp1 cis-reporter transcription, actives raise or lower the signal
Chain of Transcription factor Sp1 (Homo sapiens) (P08047 whole entry, looked up): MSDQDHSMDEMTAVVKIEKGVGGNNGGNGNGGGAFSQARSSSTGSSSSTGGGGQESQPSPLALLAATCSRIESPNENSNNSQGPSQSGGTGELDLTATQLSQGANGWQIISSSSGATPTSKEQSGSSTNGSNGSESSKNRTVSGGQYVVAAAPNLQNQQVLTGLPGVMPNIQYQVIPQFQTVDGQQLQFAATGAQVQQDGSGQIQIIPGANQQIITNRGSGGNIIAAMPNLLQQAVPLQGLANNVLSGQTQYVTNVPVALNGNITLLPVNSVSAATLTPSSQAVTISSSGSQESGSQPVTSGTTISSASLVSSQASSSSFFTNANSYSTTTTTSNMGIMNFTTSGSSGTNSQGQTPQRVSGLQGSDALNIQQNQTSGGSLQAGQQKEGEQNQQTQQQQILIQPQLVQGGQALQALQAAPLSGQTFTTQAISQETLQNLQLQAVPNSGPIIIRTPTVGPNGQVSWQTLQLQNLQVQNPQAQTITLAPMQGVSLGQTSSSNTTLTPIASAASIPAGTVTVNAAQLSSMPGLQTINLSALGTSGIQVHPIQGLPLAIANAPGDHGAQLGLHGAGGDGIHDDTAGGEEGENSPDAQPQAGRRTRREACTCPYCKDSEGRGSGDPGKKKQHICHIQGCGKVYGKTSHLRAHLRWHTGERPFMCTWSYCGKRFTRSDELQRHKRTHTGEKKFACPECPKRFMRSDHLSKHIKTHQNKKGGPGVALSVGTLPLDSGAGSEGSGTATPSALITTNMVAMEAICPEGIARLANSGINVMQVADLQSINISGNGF
In short: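 After transient transfection of HepG2 cells with cis-promoter reporter units and 24 h chemical treatment, reporter transcripts were quantified by RT-PCR and capillary electrophoresis fluorescence. Gain- and loss-of-signal fitted against DMSO.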

[8] = ATG_SREBP_CIS: Attagene CIS-FACTORIAL HepG2 Assay for human Sterol Regulatory Element Binding (SREBP) (AID 2282962); details: HepG2 Attagene cis-factorial SREBP reporter, mRNA; actives raise or lower the signal
In short: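 Readout: fluorescent reporter-transcript peaks resolved by capillary electrophoresis after RT-PCR. Cells were human HepG2 carrying transfected cis-promoter reporter constructs, dosed for 24 h. Gain or loss of signal was fitted against DMSO controls.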

[9] = target: Signal transducer and activator of transcription 3 (Homo sapiens) (UniProt P40763); assay: ATG_STAT3_CIS: Attagene CIS-FACTORIAL HepG2 Assay for human Signal Transducer and Activator of Transcription 3 (STAT3) (AID 2282963); details: HepG2, Attagene cis-factorial STAT3 reporter transcription; actives raise or lower the signal
Chain of Signal transducer and activator of transcription 3 (Homo sapiens) (P40763 whole entry, looked up, the tested form may be a part): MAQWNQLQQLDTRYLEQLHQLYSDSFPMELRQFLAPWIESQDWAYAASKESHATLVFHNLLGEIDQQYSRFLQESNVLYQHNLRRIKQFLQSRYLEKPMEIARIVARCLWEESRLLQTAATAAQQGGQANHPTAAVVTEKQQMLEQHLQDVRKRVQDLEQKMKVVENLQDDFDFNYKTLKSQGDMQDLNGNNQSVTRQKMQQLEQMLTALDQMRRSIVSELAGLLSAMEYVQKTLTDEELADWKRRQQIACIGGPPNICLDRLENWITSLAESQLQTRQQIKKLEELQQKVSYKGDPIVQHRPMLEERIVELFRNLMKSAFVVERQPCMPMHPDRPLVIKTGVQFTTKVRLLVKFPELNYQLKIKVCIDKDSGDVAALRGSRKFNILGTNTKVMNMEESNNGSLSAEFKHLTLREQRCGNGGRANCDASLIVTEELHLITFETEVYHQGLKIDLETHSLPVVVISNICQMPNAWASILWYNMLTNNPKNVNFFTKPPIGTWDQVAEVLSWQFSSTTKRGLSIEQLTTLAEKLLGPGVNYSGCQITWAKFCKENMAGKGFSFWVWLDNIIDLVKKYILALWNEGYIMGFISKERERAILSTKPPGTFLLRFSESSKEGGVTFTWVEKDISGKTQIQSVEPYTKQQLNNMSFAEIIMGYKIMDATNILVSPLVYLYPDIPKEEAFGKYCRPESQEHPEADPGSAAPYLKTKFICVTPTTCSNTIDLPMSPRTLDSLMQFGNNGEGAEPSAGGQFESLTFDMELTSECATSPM
In short: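 Fluorescence intensity of 6-FAM-labelled reporter fragments, separated by capillary electrophoresis after RT-PCR, gave the signal. Cells were HepG2 transfected with cis-element reporter units and treated 24 h; fitting was bidirectional relative to DMSO.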

[10] = ATG_TA_CIS: Attagene CIS-FACTORIAL HepG2 Assay for human TA Basal Promoter (AID 2282964); details: HepG2 Attagene CIS-factorial TA basal promoter reporter; actives raise or lower the signal
In short: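 Steps: transfect HepG2 with MRTUs; dose 24 h; isolate RNA, DNase-treat, reverse-transcribe; PCR and FAM-label reporter cDNA; digest with HpaI 2h at 37 C; run capillary electrophoresis. Activity fitted both directions against DMSO.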

[11] = ATG_TCF_b_cat_CIS: Attagene CIS-FACTORIAL HepG2 Assay for human T-Cell-Factor with beta-catenin (TCF/b-cat) (AID 2282965); details: HepG2 TCF/beta-catenin cis-reporter transcription, actives raise or lower the signal
In short: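 HepG2, transient MRTU transfection, cis-element-driven reporters (endogenous TFs). 24 h compound exposure. Readout: reporter mRNA by RT-PCR + 6-FAM primer extension, HpaI digest, capillary electrophoresis. Gain/loss fit vs DMSO baseline.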

[12] = ATG_TAL_CIS: Attagene CIS-FACTORIAL HepG2 Assay for human TAL Basal Promoter (AID 2282966); details: HepG2 Attagene cis-factorial TAL promoter reporter; actives raise or lower the signal;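 further: background control endpoint measuring basal TAL promoter reporter mRNA not a specific factor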
In short: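 HepG2, transient MRTU transfection, 24 h compound exposure; RNA → oligo(dT) RT → PCR → 6-FAM primer extension → HpaI digest → CE fluorescence. Bidirectional curve fit vs DMSO. Background-control readout.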

[13] = ATG_TGFb_CIS: Attagene CIS-FACTORIAL HepG2 Assay for human Transforming Growth Factor (TGF) (AID 2282967); details: HepG2 Attagene CIS TGFb reporter, mRNA transcription; actives raise or lower the signal
In short: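 Cells were dosed for 24 hours, after which total RNA was reverse-transcribed and reporter sequences amplified, labeled and sized by capillary electrophoresis. Activity was fitted in both directions against DMSO.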

[14] = ATG_VDRE_CIS: Attagene CIS-FACTORIAL HepG2 Assay for human Vitamin D Receptor Element (VDRE) (AID 2282968); details: HepG2 VDRE cis-reporter transcription, actives raise or lower the signal
In short: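 Compounds were applied for 24 h to HepG2 cells transfected with promoter-regulated reporter units. Total RNA was reverse-transcribed, and reporter amplicons were fluorescently labelled and sized by capillary electrophoresis.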

[15] = target: Estrogen receptor (Homo sapiens) (UniProt P03372); assay: ATG_ERa_TRANS: Attagene TRANS-FACTORIAL HepG2 Assay for human Estrogen Receptor alpha (ERa) (AID 2282970; active means hit-call score of the fitted dose curve at least 0.9, where 1 is the maximum); details: HepG2 Attagene TRANS ERa GAL4 reporter, mRNA
Chain of Estrogen receptor (Homo sapiens) (P03372 whole entry, looked up, the tested form may be a part): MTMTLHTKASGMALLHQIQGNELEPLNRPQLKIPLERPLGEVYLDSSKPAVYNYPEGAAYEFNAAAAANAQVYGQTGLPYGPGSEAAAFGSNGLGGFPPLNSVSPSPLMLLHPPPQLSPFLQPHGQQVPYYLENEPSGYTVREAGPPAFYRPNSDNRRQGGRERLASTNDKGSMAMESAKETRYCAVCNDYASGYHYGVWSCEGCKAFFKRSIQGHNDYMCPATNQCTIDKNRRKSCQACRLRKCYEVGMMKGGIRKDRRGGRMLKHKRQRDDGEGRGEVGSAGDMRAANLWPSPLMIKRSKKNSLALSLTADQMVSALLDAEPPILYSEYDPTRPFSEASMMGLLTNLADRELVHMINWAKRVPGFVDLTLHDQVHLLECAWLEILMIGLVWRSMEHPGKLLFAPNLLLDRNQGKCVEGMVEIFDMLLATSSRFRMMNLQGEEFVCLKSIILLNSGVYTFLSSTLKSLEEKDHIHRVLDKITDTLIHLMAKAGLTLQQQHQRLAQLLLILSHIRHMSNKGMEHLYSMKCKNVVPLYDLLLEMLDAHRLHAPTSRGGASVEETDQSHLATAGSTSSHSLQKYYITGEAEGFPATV
In short: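 Reporter mRNA induction after 24 hours, detected by fluorescent RT-PCR and capillary electrophoresis, gives the read-out. Cells are HepG2 transiently transfected with GAL4-UAS reporter transcription units responding to chimeric NR-Gal4. Activity is taken as gain of signal over DMSO baseline.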

[16] = target: Steroid hormone receptor ERR1 (Homo sapiens) (UniProt P11474); assay: ATG_ERRa_TRANS: Attagene TRANS-FACTORIAL HepG2 Assay for human Estrogen-Related Receptor alpha (ERRa) (AID 2282971; active means hit-call score of the fitted dose curve at least 0.9, where 1 is the maximum); details: HepG2 Attagene TRANS reporter, ERRa transactivation
Chain of Steroid hormone receptor ERR1 (Homo sapiens) (P11474 whole entry, looked up, the tested form may be a part): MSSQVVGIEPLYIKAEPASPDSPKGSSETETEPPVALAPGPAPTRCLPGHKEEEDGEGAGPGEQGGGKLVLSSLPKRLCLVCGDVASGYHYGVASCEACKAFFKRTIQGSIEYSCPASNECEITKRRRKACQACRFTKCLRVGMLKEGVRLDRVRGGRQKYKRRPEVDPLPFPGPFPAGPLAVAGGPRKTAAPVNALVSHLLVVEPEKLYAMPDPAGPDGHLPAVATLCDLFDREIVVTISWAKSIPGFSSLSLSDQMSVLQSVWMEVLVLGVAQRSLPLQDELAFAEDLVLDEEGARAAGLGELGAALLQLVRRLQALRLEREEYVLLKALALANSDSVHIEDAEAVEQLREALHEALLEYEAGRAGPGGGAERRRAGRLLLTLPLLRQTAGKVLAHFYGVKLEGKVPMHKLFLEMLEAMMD
In short: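 Transfected HepG2, 24 h dosing, ERRa-Gal4 chimera driving GAL4-UAS reporter. Readout: reporter mRNA via RT-PCR plus capillary electrophoresis (fluorescence). Positive direction vs DMSO control.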

[17] = target: X-box-binding protein 1 (Homo sapiens) (UniProt P17861); assay: ATG_Xbp1_CIS: Attagene CIS-FACTORIAL HepG2 Assay for human X-box Binding Protein 1 (XBP1) (AID 2282972); details: HepG2 XBP1 cis-element reporter, Attagene multiplex; actives raise or lower the signal
Chain of X-box-binding protein 1 (Homo sapiens) (P17861 whole entry, looked up, the tested form may be a part): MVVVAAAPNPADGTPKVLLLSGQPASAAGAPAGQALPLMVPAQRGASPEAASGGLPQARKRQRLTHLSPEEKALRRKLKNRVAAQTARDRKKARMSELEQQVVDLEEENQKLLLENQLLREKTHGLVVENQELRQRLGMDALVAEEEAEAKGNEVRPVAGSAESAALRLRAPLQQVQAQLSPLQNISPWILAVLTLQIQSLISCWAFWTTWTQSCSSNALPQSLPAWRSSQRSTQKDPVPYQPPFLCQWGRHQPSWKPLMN
In short: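 Read-out: fluorescent reporter mRNA fragments resolved by capillary electrophoresis after RT-PCR. Human HepG2 liver cells carried transfected cis-promoter reporter units and were exposed to chemicals for 24 hours. Gain or loss of signal fitted relative to DMSO baseline.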

[18] = ATG_M_19_TRANS: Attagene TRANS-FACTORIAL HepG2 Assay for M19 Transcription Factor (Internal Marker) (AID 2282974; active means hit-call score of the fitted dose curve at least 0.9, where 1 is the maximum); details: HepG2 Attagene TRANS-FACTORIAL M19 internal marker reporter
In short: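 Gain-of-signal in reporter mRNA, relative to DMSO, was scored from capillary electrophoresis fluorescence. HepG2 cells carried transiently transfected multiple reporter transcription units and were incubated with test chemicals for 24 h.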

[19] = ATG_GAL4_TRANS: Attagene TRANS-FACTORIAL HepG2 Assay for GAL4 (Internal Marker) (AID 2282976; active means hit-call score of the fitted dose curve at least 0.9, where 1 is the maximum); details: HepG2 Attagene TRANS GAL4 internal marker reporter
In short: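 RT-PCR/capillary electrophoresis readout of reporter mRNA. HepG2, transient MRTU transfection (GAL4-UAS reporters), 24 h compound exposure. Background-control endpoint, positive direction vs DMSO baseline.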

[20] = target: Nuclear receptor subfamily 1 group I member 3 (Homo sapiens) (UniProt Q14994); assay: ATG_CAR_TRANS: Attagene TRANS-FACTORIAL HepG2 Assay for human Constitutive Androstane Receptor (CAR) (AID 2282969; active means hit-call score of the fitted dose curve at least 0.9, where 1 is the maximum;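 further: activators raise reporter mRNA above DMSO so AC50 marks induction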); details: HepG2 Attagene TRANS-FACTORIAL CAR reporter
Chain of Nuclear receptor subfamily 1 group I member 3 (Homo sapiens) (Q14994 whole entry, looked up, the tested form may be a part): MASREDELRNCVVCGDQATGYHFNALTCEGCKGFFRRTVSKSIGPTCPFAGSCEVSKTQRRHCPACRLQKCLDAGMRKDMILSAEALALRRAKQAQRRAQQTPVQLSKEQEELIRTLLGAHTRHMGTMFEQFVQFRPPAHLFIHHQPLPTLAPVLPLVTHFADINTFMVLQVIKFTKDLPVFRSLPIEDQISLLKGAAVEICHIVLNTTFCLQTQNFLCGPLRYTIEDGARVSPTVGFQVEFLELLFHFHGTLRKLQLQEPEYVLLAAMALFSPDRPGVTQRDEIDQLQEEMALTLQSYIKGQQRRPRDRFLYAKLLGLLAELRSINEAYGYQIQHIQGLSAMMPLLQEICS
In short: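 Transiently transfected HepG2, multiplex TRANS reporters (CAR-Gal4 chimera driving GAL4-UAS reporter). 24 h dosing. Readout: reporter transcript by RT-PCR + capillary electrophoresis, fluorescence intensity; positive direction vs DMSO.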

Measured: AC50

NNC(=O)OCc1ccccc1
inactive: [1] | [2] | [3] | [4] | [5] | [6] | [7] | [8] | [9] | [10] | [11] | [12] | [13] | [14] | [15] | [16] | [17] | [18] | [19]

CCCc1ccc(O)cc1
inactive: [1] | [2] | [3] | [4] | [5] | [6] | [7] | [8] | [9] | [10] | [11] | [12] | [13] | [14] | [17] | [18]

CC(C)C(=O)OCC=Cc1ccccc1
inactive: [1] | [2] | [4] | [5] | [6] | [7] | [8] | [9] | [10] | [11] | [12] | [13] | [14] | [20] | [15] | [17] | [18]
active: [3] 16.4 µM

CCCCCCOc1ccc(O)cc1
active: [2] 33.4 µM | [3] 5.85 µM | [10] 39.2 µM | [11] 20.5 µM | [14] 33.4 µM | [15] 2.85 µM
inactive: [1] | [4] | [5] | [6] | [7] | [8] | [9] | [12] | [13] | [18]

Nc1cc([N+](=O)[O-])ccc1C(=O)O
inactive: [1] | [2] | [4] | [5] | [6] | [7] | [8] | [9] | [10] | [11] | [12] | [13] | [14] | [20] | [17] | [18]
active: [3] 64.5 µM

O=Cc1ccccc1O
active: [3] 100 µM | [5] 76.3 µM
inactive: [1] | [2] | [4] | [6] | [7] | [8] | [9] | [10] | [11] | [12] | [13] | [14] | [20] | [17] | [18]

Brc1cc(Br)cc(Br)c1
inactive: [1] | [2] | [4] | [5] | [6] | [7] | [8] | [9] | [10] | [11] | [12] | [20] | [15] | [16] | [17]
active: [3] 100 µM | [13] 100 µM | [14] 65 µM

C=C/C(C)=C/C/C=C(\C)CCC=C(C)C
inactive: [1] | [2] | [4] | [5] | [6] | [7] | [8] | [9] | [10] | [11] | [12] | [13] | [14] | [15]
active: [3] 3.8 µM
